aSyn UTR inh = MLPCN primary screen, SNCA 5' untranslated region; alpha-synuclein 5'UTR reporter, inhibitor activity; inhibition, % (tested at 7.5 µM); hit rate 0.82% among 300,000; in the data active = inhibition above about 60%;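 note: H4 neuroglioblastoma cells stably carrying SNCA 5'UTR luciferase fusion; 0% = DMSO wells and 100% = positive control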
Shn3 3UTR inh = reduces Shn3 3'UTR luciferase signal in osteoblasts; AID 588674; inhibition, % at 12.5 µM; Clone20 osteoblast Shn3 3'UTR firefly luciferase, 24 h; hit rate 0.52% among 360,000;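 active = mean inhibition of at least 75% with every replicate also reaching 75%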;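 note: 0% = median of neutral control wells and 100% = pilot-screen positive control compound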
EBV LMP1 NFkB = inhibitors of Epstein-Barr LMP1-induced NF-kappaB reporter; inhibition, % at 12.5 µM; LMP1-induced NF-kappaB luciferase reporter cells, luminescence; hit rate 0.69% among 350,000; in the data active = inhibition above about 41%;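 note: 0% = neutral control wells and 100% = reference inhibitor control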
MITF TRPM1 inh = MITF TRPM1 promoter inhibition in SK-MEL-5 cells; hit rate 0.83% among 330,000; SK-MEL-5 TRPM1 promoter luciferase, 24 h; inhibition, % at 12.5 µM;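 active = mean inhibition across replicates of 60% or more, whatever share of single replicates reaches that level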
PAX8 inh HTS = lowers PAX8-driven luciferase in RMG-I cells; RMG-I TPO-luciferase reporter, SteadyGlo, 24 h; inhibition, % at 12.6 µM; hit rate 1.2% among 360,000; AID 652154;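 active = mean replicate inhibition at least 60% with every replicate also reaching 60%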;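 note: luciferase light reporting Pax8 driven TPO promoter activity; plate controls were median of neutral control wells for no effect and mitoxantrone controls for full effect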
Starred values were filed as active, the others as inactive; ? = inconclusive; . = no result shown; ! = a repeat was not active. Compounds with a hit are over-represented: about 2.1% of the library has one in this group of screens.

SMILES	aSyn UTR inh	Shn3 3UTR inh	EBV LMP1 NFkB	MITF TRPM1 inh	PAX8 inh HTS
CN(C)S(=O)(=O)c1cccc(NC(=O)c2cccc(S(=O)(=O)N3CCc4ccccc43)c2)c1	.	92*	8	.	54
COc1cccc(-c2sc3ccccc3c2-c2ccc(OCCN(C)C)cc2)c1	.	13	89*	18	?
COc1ccc(CCNC(=O)Oc2ccccc2)cc1OC	10	-12	1	-3	17
Cc1ccccc1N(Cc1cc(=O)[nH]c2ccccc12)C(=O)C(C)C	9	7	-3	-1	-2
COc1ccc(NC(=O)CC2C(=O)N(c3ccccc3)C(=O)N2CCc2cccs2)cc1 (stereo not drawn)	-9	-13	5	-3	68*
O=C(N/N=C/c1c(O)ccc2ccccc12)c1ccc[n+](CCO)c1	-4	13	13	4	9
COc1cccc(C(=O)N/N=C(/c2ccccc2)c2ccccn2)c1	73*	79	40	66*	65*
O=C(COC(=O)/C=C/c1ccc(S(=O)(=O)N2CCOCC2)cc1)NCc1ccc(Cl)cc1	3	-8	-4	-12	2
CNC[C@H](CC1CCCCC1)NC[C@H](Cc1ccccc1)NCCC12CC3CC(CC(C3)C1)C2	125*	98*	-14	49	77*
CC(C)NC(=O)NC(=O)COC(=O)c1ccc(OC(F)(F)F)cc1	4	24	1	-5	13
CN1CCN(c2ccc(NC(=O)c3ccc([N+](=O)[O-])o3)cc2Cl)CC1	?	90*	-49	79*	82*
COc1ccc(N(Cc2cc(=O)[nH]c3ccccc23)C(C)=O)cc1	11	13	14	7	13
Cc1nnc(SC(=O)N2c3ccccc3Sc3ccccc32)s1	-66	62	?	76*	.
CCCC(=O)NC(c1ccc(OC)c(OC)c1)c1cc(Cl)c2cccnc2c1O (stereo not drawn)	50	88*	32	?	20
CCOC(=O)c1cn2nc(Oc3ccccc3)ccc2n1	-149	-23	-14	-70	-6
NS(=O)(=O)c1ccc(NC2=CC(=O)C(=O)c3ccccc32)cc1	51	-13	-7	78*	10
O=C1C(C2=NC(c3ccccn3)C3C(=O)N(c4ccc(Cl)cc4Cl)C(=O)C23)=C(O)c2ccccc21 (stereo not drawn)	-18	13	-10	90*	-9
COc1ccc(NC(=O)N2CCCCN3[C@@H](CO)[C@@H](c4ccc(C5=CCCC5)cc4)[C@@H]3C2)cc1	.	.	.	.	82*
Cc1nc2cc3ccccc3cc2n1C	-8	-2	-6	-18	-33
COc1ccc(CNCCC(c2ccc(F)cc2)c2ccc(OC(C)C)cc2)cc1OC (stereo not drawn)	-13	.	7	15	24
COc1cccc2c1C(=N)c1c(O)c3c(c(O)c1C2=O)CC(O)(C(C)=O)CC3OC1CC(N)C(O)C(C)O1 (stereo not drawn)	.	92*	53*	92*	.
Cc1ccc(S(=O)(=O)N(C)C[C@H]2OCCCC[C@@H](C)Oc3ccc(NS(=O)(=O)c4ccc(F)cc4)cc3C(=O)N([C@@H](C)CO)C[C@H]2C)cc1	.	.	.	.	83*
O=c1cnnc(N/N=C/c2ccccn2)[nH]1	75*	96*	76*	80*	54
CC(C)c1ccc(/C=C2\SC(=S)N(CCC(=O)NCCCn3ccnc3)C2=O)cc1	98*	-1	21	-25	-7
COc1ccccc1/C=N/NC(=O)c1ccc(C)nc1	-8	8	-1	8	7
SMILES	aSyn UTR inh	Shn3 3UTR inh	EBV LMP1 NFkB	MITF TRPM1 inh	PAX8 inh HTS
COc1ccc(C)cc1S(=O)(=O)N(CC(=O)Nc1cc([N+](=O)[O-])ccc1C)c1ccc(C)c(C)c1	34	23	49*	-7	.
CCCCC(=O)NC(c1ccc(OC)cc1)c1ccc2cccnc2c1O (stereo not drawn)	.	91*	65*	.	71*
COc1ccc(C(CCNCc2ccc(F)cc2)c2ccc(F)cc2)cc1 (stereo not drawn)	-4	42	-15	31	-2
CO[C@H]1CN(C)C(=O)c2ccc(NC(=O)C3CC3)cc2OC[C@@H](C)N(C(=O)CN(C)C)C[C@@H]1C	.	.	.	.	-1
COc1ccc(NC(=O)c2cc(Br)ccc2Cl)c(OC)c1	7	-13	2	19	5
COC1C(CO)OC(n2c3c(Cl)cccc3c3c4c(c5c6cccc(Cl)c6[nH]c5c32)C(=O)NC4=O)C(O)C1O (stereo not drawn)	.	0	60*	86*	113*
C[C@@H]1CCCCO[C@H](CN(C)Cc2ccc(C(=O)O)cc2)[C@H](C)CN([C@@H](C)CO)C(=O)c2cc(NC(=O)c3ccccc3)ccc2O1	.	.	.	.	4
C[C@@H]1CN([C@H](C)CO)S(=O)(=O)c2ccc(C#Cc3ccncc3)cc2O[C@@H]1CN(C)C(=O)C1CCCCC1	.	.	.	.	46
O=C1c2cccc(NCCNCCO)c2C(=O)c2cccc(NCCNCCO)c21	.	-29	10	81*	10

Assay outcomes (PubChem BioAssay)
